Screening results as filed in PubChem.
Compounds with a hit are over-represented: about 18% of the library has one in this group of screens.
LDHA block = inhibitors of human lactate dehydrogenase A | purified LDHA, NADH/diaphorase-resazurin fluorescence; active compounds read low | 480,000 tested, 0.15% active | activity change, % (values are at about 110 or 230 µM) | AID 1347041; in the data active = activity change below about -30%; inconclusive = mostly about -25% to -30%;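 note: plate controls were DMSO wells for no effect and wells without enzyme for full effect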
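Human LDH5 (2 nM) was incubated with 0.06 mM NADH and 0.2 mM pyruvate for 5 min at room temperature in Tris pH 7.4. Remaining NADH was coupled through diaphorase/resazurin, and resorufin fluorescence was read at 0 and 20 min.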
Gal4-VP16 FLuc = counter-screen for ROR gamma inhibitors: Gal4-VP16 reporter; Drosophila S2 Gal4-VP16 UAS-luciferase, luminescence, 20 h; Potency, µM (titrated, usually from 53.6 µM), for inactives: at the highest dose activity, negative = inhibition, usual class: inhibitors; 310,000 tested, 3.5% active; AID 2546;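 note: Gal4-VP16 expression switched on by copper sulfate through the metallothionein promoter; potency is the fitted concentration of half-maximal effect; nearly all actives have a fitted effect of over 50% in size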
TDP1 cell noCPT = qHTS for Inhibitors of human tyrosyl-DNA phosphodiesterase 1 (TDP1): qHTS in cells in absence of CPT. Potency, µM (doses to about 46.2 µM), without a hit: at the top dose activity change, negative = growth inhibition, usual class: inhibitors. AID 686978, 2013. DT40 Tdp1-/- hTDP1 cells, no CPT, ATP luminescence, 48 h. 420,000 tested, 15% active; note: potency is the fitted concentration of half-maximal effect; nearly all actives have a fitted effect of over 55% in size
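Stably hTDP1-transfected Tdp1-null chicken DT40 cells were treated with library compounds minus camptothecin and grown for at least 48 hr at 37 °C, after which cellular ATP was quantified by luminescence.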
IL1B secr inh = inhibitors of inflammasome signaling (IL-1 beta secretion) | THP-1 LPS/ATP IL-1B secretion, AlphaLISA, 16 h; active compounds read low | activity change, % at 57.5 µM | 360,000 tested, 4.7% active | AID 743279; in the data active = activity change below about -50%; inconclusive = mostly about -30% to -49%
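Secreted IL-1B measured by AlphaLISA bead assay after 16 h compound exposure of THP-1 cells; compounds (final up to 57.5 uM) added 1 h before LPS (250 ng/mL) and ATP (1.25 mM) stimulation; lower signal means less secretion.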
RORg inh = inhibitors of mouse ROR gamma transcriptional activity; P51450; 310,000 tested, 5.4% active; Potency, µM (top dose mostly 53.6 µM), inactives show at the top dose activity change, negative = inhibition, actives largely listed as inhibitors; Drosophila S2 Gal4-RORgamma UAS-luciferase reporter, 20 h; note: potency is the fitted concentration of half-maximal effect; nearly all actives have a fitted effect of over 60% in size
Target sequence (P51450 whole entry, looked up, the tested form may be a part): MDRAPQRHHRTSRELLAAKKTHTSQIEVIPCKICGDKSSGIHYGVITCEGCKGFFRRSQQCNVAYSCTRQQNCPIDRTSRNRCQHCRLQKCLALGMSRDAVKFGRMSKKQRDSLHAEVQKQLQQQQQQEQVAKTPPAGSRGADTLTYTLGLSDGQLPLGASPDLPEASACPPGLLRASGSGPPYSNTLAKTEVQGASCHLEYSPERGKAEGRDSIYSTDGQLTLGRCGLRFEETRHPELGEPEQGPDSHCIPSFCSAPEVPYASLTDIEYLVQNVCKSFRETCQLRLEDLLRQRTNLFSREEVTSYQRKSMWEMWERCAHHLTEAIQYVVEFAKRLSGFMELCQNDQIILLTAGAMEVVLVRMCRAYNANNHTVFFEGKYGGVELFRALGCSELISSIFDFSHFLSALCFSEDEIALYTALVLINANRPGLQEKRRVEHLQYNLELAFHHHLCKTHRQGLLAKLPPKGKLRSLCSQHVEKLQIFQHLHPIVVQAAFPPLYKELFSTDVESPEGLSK
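Drosophila S2 cells stably expressing Gal4-DBD/mouse RORγ fusion under metallothionein promoter plus UAS-luciferase; compound 1 h, then 700 uM CuSO4 induction for 20 h at ambient temperature; inhibition read as reduced luminescence.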
TDP1 cell CPT = DT40-hTDP1 cell growth loss with CPT; chicken DT40 Tdp1-/-;hTDP1 cells + 20 nM CPT, ATP luminescence, 48 h; 420,000 tested, 12% active; Potency, µM (series often up to 46.2 µM), without a hit: at the highest dose activity change, negative = growth inhibition, hits mostly inhibitors; AID 686979; note: potency is the fitted concentration of half-maximal effect; nearly all actives have a fitted effect of over 55% in size
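Chicken DT40 Tdp1-/- cells complemented with human TDP1, 400 cells/well, exposed to compounds plus 20 nM camptothecin for at least 48 h at 37 C; viability read as ATP content by CellTiter-Glo luminescence.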
Active calls of the source: *; ? = inconclusive; / = no result shown; [ ] = dose if it differs, or a comment. Unless noted, calls come from the whole dose curve; as a rule, active = well fitted curve in the direction sought with a large enough effect; inconclusive = small, poorly fitted or top-dose-only effect, or another doubt; inactive = no such curve, though single readings can be large; an effect the other way counts as inactive or inconclusive. Unless noted, % is set by controls: 0 for no effect and ±100 for the full control effect.

SMILES | LDHA block | Gal4-VP16 FLuc | TDP1 cell noCPT | IL1B secr inh | RORg inh | TDP1 cell CPT
CC(C)(C)c1nc2c(C#N)c(-c3ccc(Cl)cc3)ccn2n1 | 9.1 | 0.5% | 20µM* | -9.9 | 15.6% | 35.5µM*
CCOC(=O)C1CCN(Cc2ccccn2)CC1 | / | 7.0% | / | / | 7.7% | /
COc1ccc(C(=O)N/N=C/c2ccccc2OC(=O)c2ccccc2)cc1 | 0.2 | 5.01µM* | 0.517µM* | 116.7 | 3.55µM* | 0.581µM*
CC(C)c1nc2ccc(C(=O)Nc3ccccc3F)cc2o1 | 0.7 | / | 5.8µM* | / | / | 7.31µM*
COc1ccc(CCN2C(=O)c3[nH]nc(-c4ccccc4O)c3C2c2ccccc2)cc1OC (stereo not given) | -8.3 | -28.3% | 20.6µM* | ? | -24.5% | 18.4µM*
CCOCCCNc1nc2c(c(=O)[nH]c(=O)n2C)n1Cc1ccccc1Cl | 1.1 | / | / | / | / | /
CC(=O)Nc1ccccc1NC(=O)CCC1CCCC1 | 6.1 | / | / | / | / | /
CCOCCCn1c(=N)c(S(=O)(=O)c2ccc(C)cc2)cc2c(=O)n3ccccc3nc21 | -3.5 | / | / | / | / | /
Cc1cccc(N2CCN(C(=O)c3cc4n(n3)C(C(F)(F)F)CC(c3ccco3)N4)CC2)c1C (stereo not given) | -1.0 | ? | 14.6µM* | -54.8* | 2.3% | 20.6µM*
O=C(CCc1ncc(-c2c(F)cccc2F)o1)Nc1ccc(F)c(F)c1F | 11.0 | / | / | / | / | /
COc1ccc(/C=N/NC(=O)c2nc(-c3ccccc3)cc(-c3ccccc3)n2)cc1O | 0.7 | -14.9% | 16.4µM* | -82.0* | 41.1%[10 µM] | 13µM*
CN(C)c1cccc(C(=O)N2CCC(c3ccncc3)CC2)c1 | -3.1 | / | -75.4% | / | / | 20.6µM*
Cc1ccc(C(=O)c2ccccc2C(=O)OCC(=O)NCCc2ccccc2)cc1 | -3.6 | -13.3% | ? | -74.6* | ? | ?
CCC1Nc2ncnc(N3CCN(c4ccccn4)CC3)c2N(Cc2ccc(Cl)cc2)C1=O (stereo not given) | 6.2 | / | ? | -59.0* | / | ?
O=C(Cn1ccc2c(Br)cccc21)NC1CC1 | -2.5 | / | / | / | / | /
CCOC(=O)C1CCN(C(c2cc3ccc(C)c(C)c3[nH]c2=O)c2nnnn2C2CCCCC2)CC1 (stereo not given) | 3.4 | -2.6% | ? | -9.4 | ? | ?
O=C(c1ccc(F)cc1)N1CCN(c2ncccn2)CC1 | -5.9 | 9.6% | -6.4% | 10.7 | 3.5% | 7.4%
Fc1ccc(C2=CC(c3ccc(F)cc3)n3c(nc4ccccc43)N2)cc1 (stereo not given) | 0.1 | / | 5.17µM* | / | / | 14.6µM*
CC(C)=CCc1c(-c2ccc(O)cc2O)oc2cc3c(c(O)c2c1=O)C=CC(C)(C)O3 | -4.0 | / | 23.1µM* | ? | / | 23.1µM*
Nc1ccc2nc(-c3ccc(O)cc3)sc2c1 | 9.1 | / | 20.6µM* | / | / | 20.6µM*
CCC(Sc1nnc(C)n1-c1ccccc1)C(=O)Nc1cc(C)on1 (stereo not given) | -1.6 | / | / | / | / | /
N#CCc1ccc(NC(=O)CNc2ccccc2C(N)=O)cc1 | -1.7 | / | / | / | / | /
Cc1cc(C(C)(C)C)oc1C(=O)N(CC(=O)NC1CCCC1)Cc1ccccc1Cl | -4.1 | ? | 13µM* | ? | -34.0% | 13µM*
CNC(=O)Nc1ccc2nc(C)sc2c1 | -0.9 | -22.5% | -14.7% | -10.4 | -11.3% | -29.6%
Cc1ccc(NC(=O)Cc2ccc3c(c2)CCCC3)cc1 | -5.0 | / | / | / | / | /
SMILES | LDHA block | Gal4-VP16 FLuc | TDP1 cell noCPT | IL1B secr inh | RORg inh | TDP1 cell CPT
Cc1ccc(-n2ncc(C(=O)NCCN3CCc4ccccc4C3)c2C2CCNCC2)cc1C | 0.9 | / | 20.6µM* | / | / | 20.6µM*
COc1ccc(Oc2coc3cc(OC(C)C(=O)OC(C)C)ccc3c2=O)cc1 (stereo not given) | -1.3 | / | / | / | / | /
Cc1cccc(N2CCN(S(=O)(=O)c3ccc4oc(=O)c5ncn(C)c5c4c3)CC2)c1C | -11.0 | / | 16.4µM* | / | / | ?
Cc1nnc(N(Cc2ccco2)C(=O)c2ccc(C#N)cc2)s1 | -1.5 | -3.4% | ? | 24.6 | 45.0% | -14.4%
CCn1cc(C2=NOC(C(=O)Nc3cccc(C(C)=O)c3)C2)c(C)n1 (stereo not given) | 2.3 | -22.4% | ? | -2.3 | -5.0% | 16.4µM*
COc1ccc(NC(=O)c2cc3ccccc3oc2=O)cc1 | -4.4 | / | ? | 9.3 | / | -20.4%
O=[N+]([O-])c1cccc(/C=N/Nc2nnc(Cl)c3ccccc23)c1 | -11.2 | / | / | / | / | /
CCN1CCN(c2ccc(NC(=O)c3cnc4ccccc4n3)cc2)CC1 | 1.6 | / | / | / | / | /
CCOc1ccc(NC(=O)COC(=O)COc2ccc(C3SCCCS3)cc2)cc1OCC | 10.7 | / | / | / | / | /
O=C(N/N=C/c1ccc(OC(=O)c2ccc(Br)cc2)cc1)c1ccncc1 | -4.3 | -1.3% | -14.9% | 6.5 | 14.0% | 11.2%
CC(C)(C)OC(=O)N/N=C/c1cc(N=Nc2ccccc2)ccc1O | 1.6 | 5.62µM* | ? | -10.8 | 3.98µM* | ?
